Results on 15 compounds are retold here after PubChem BioAssay.

Experiment [1] in a line: liver-stage malaria parasite load reduction – cell-based, known kinase inhibitor set, luminescence, hepatoma host viability (AID 624392).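 Also: infected cells incubated roughly two days before readout.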 As to conditions: Plasmodium liver stage in hepatoma cells, luciferase luminescence, concentration not given here; liver cell % of control: measured here: host liver cell viability; parasite % of control: stronger effect = lower value.
The nature of experiment [2]: altered dexamethasone sensitivity, NF-kB reporter, cell-based, luciferase, IL-1B stimulus (AID 624486).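 As to percent of negative control (+Dex): 100% = mean signal of vehicle control wells on the plate.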 The following applies: IL-1B + dexamethasone, luminescence; percent of negative control (+Dex): actives lie on both sides, concentration not given here; z-score: measured here: IL-1B alone, no Dex.
A short description of experiment [3]: C. elegans survival during P. aeruginosa infection – whole organism (AID 651566).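 Also: tested at 14 µM; sign flipped so higher z means a lower ratio.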 The following applies: C. elegans killed by P. aeruginosa, survival ratio.
Experiment [4] in a line: pro-inflammatory signaling induction in mouse macrophages – cell-based, murine, luminescence (AID 652131). As to conditions: murine macrophage pro-inflammatory reporter, stronger effect = higher value.
Experiment [5] deals with Cellular tumor antigen p53 (Homo sapiens) (UniProt P04637). Nature of the experiment: GFP-p53 level modulators in HPV16+ cells – imaging, known kinase inhibitor set, EGFP/DsRed ratio (AID 1053116).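 Also: cells exposed to compounds for 24 h at 37 °C before reading.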 The following applies: GFP-p53 stability, stronger effect = higher value; EGFP object count: measured here: GFP-p53 positive objects count.
A short description of experiment [6]: inducers of IRF3 signaling, differentiated THP-1 – cell-based, PMA-stimulated THP-1, luminescence (AID 1053176). As to conditions: PMA-differentiated THP-1, IRF3 reporter luminescence; stronger effect = higher value.
The nature of experiment [7]: MELAS cybrid and Rieske KO viability enhancers – cell-based, MELAS cybrids, Rieske KO mouse fibroblasts, CellTiter-Glo, primary screen (AID 1508586;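 active = mean z-score across replicates of 1.96 or higher in either the MELAS or the Rieske mutant cell line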;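 also: z relative to plate mean and SD of compound and empty wells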). The following applies: low glucose.
[8] abbreviates: MELAS cybrid survival, CellTiter-Glo 48 h, stronger effect = higher value.
[9] abbreviates: Rieske KO mouse fibroblast survival, CellTiter-Glo 72 h.

Structures are written as SMILES. Active and inactive are the calls of the source. Unless noted, no rule for the calls is given here.

Sequence of Cellular tumor antigen p53 (Homo sapiens) (P04637 whole entry, looked up): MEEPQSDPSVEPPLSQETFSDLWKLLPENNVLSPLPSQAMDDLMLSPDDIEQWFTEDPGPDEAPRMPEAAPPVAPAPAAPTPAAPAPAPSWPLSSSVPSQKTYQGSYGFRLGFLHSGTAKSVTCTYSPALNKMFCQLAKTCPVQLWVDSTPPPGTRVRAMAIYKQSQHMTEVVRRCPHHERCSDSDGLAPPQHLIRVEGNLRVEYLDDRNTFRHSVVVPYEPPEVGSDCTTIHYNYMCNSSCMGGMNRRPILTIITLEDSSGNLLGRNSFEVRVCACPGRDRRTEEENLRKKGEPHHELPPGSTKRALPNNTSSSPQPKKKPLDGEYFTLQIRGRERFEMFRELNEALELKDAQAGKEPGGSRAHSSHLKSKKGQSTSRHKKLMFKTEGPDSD

Take `CS(=O)(=O)Nc1ccc(-c2ccc3c(NC(=O)C4CC4)n[nH]c3c2)cc1`: the liver cell % of control in experiment [1] stood at 98.9%. Besides, the parasite % of control in experiment [1] is 96.9% (inactive). In addition, in experiment [2], the percent of negative control (+Dex) is 94% (inactive). Further, the z-score in experiment [2] is 0.82; in experiment [3] it was 0.39 (inactive); in experiment [4], -0.745 (inactive); in experiment [7] (setting [8]) it was 0.24 (inactive); in experiment [7] (setting [9]) it was -0.0618. In experiment [5], the EGFP object count worked out at 3. Further, the EGFP/DsRed ratio in experiment [5] was 0.0815 (inactive). In addition, the fraction signal in experiment [6] was -0.009 (inactive).

Turning to `CCS(=O)(=O)c1ccc(OC)c(Nc2ncc(-c3ccccc3Cl)o2)c1`, in experiment [1], the liver cell % of control was 160%. The parasite % of control in experiment [1] is 36.8% (inactive). Also, the percent of negative control (+Dex) in experiment [2] was 74.5% (inactive). Moreover, the z-score in experiment [2] is -0.91; in experiment [3], -0.335 (inactive); in experiment [4] it was -0.503 (inactive); in experiment [7] (setting [8]), 1.39 (inactive); in experiment [7] (setting [9]) it was -0.145. In addition, the EGFP object count in experiment [5] stood at 4.5. Also, the EGFP/DsRed ratio in experiment [5] was 0.0626 (inactive). Further, the fraction signal in experiment [6] was 0.0065 (inactive).

With `O=C1NC(=O)C(c2cccc(Cl)c2)=C1Nc1ccc(Cl)c(C(=O)O)c1`, the liver cell % of control in experiment [1] came to 102%. Also, the parasite % of control in experiment [1] was 122% (inactive). The percent of negative control (+Dex) in experiment [2] is 96.5% (inactive). Besides, the z-score in experiment [2] is 0.205; in experiment [3] it was -0.33 (inactive); in experiment [4] it was -0.043 (inactive); in experiment [7] (setting [8]), -0.755 (inactive); in experiment [7] (setting [9]), -0.327. Further, the EGFP object count in experiment [5] turned out to be 2.5. In experiment [5], the EGFP/DsRed ratio was 0.103 (inactive). For the same compound, the fraction signal in experiment [6] is 0 (inactive).

In experiment [1], `Cc1cc(O)cc(C)c1/C=C/c1cncc(C(=O)N(C)C)c1` gave a liver cell % of control of 97.7%. Further, the parasite % of control in experiment [1] is 96.9% (inactive). In addition, the percent of negative control (+Dex) in experiment [2] was 106% (inactive). The z-score is 0.005 in experiment [2]; 0.18 (inactive) in experiment [3]; 0.003 (inactive) in experiment [4]; -0.281 (inactive) in experiment [7] (setting [8]); -0.0339 in experiment [7] (setting [9]). Moreover, the EGFP object count in experiment [5] worked out at 4.5. Besides, in experiment [5], the EGFP/DsRed ratio is 0.177 (inactive). For the same compound, the fraction signal in experiment [6] is 0.0095 (inactive).

`COc1cc(/C=N/Nc2ncnc3[nH]ncc23)ccc1O` gave a liver cell % of control in experiment [1] of 81.7%. Also, the parasite % of control in experiment [1] is 96.9% (inactive). In experiment [2], the percent of negative control (+Dex) is 87.5% (inactive). Also, the z-score in experiment [2] was -0.055; in experiment [3], 0.42 (inactive); in experiment [4], -0.354 (inactive); in experiment [7] (setting [8]), 0.451 (inactive); in experiment [7] (setting [9]) it was -0.093. Moreover, in experiment [5], the EGFP object count worked out at 2.5. The EGFP/DsRed ratio in experiment [5] is 0.119 (inactive). In experiment [6], the fraction signal is 0.001 (inactive).

In the case of `COc1cccc(/C=N/Nc2ncnc3c2cnn3-c2cccc(OC)c2)c1`, the liver cell % of control in experiment [1] worked out at 96.7%. In experiment [1], the parasite % of control is 107% (inactive). Also, in experiment [2], the percent of negative control (+Dex) was 91.5% (inactive). In addition, the z-score in experiment [2] was -0.3; in experiment [3], -0.385 (inactive); in experiment [4] it was 0.307 (inactive); in experiment [7] (setting [8]), 0.209 (inactive); in experiment [7] (setting [9]), -0.582. Moreover, the EGFP object count in experiment [5] turned out to be 9. The EGFP/DsRed ratio in experiment [5] is 0.222 (inactive). The fraction signal in experiment [6] is 0.0045 (inactive).

Compound `COc1cc2ncn(-c3cc(OCc4cccs4)c(C(N)=O)s3)c2cc1OC` registered a liver cell % of control in experiment [1] of 107%. Besides, the parasite % of control in experiment [1] is 69% (inactive). Moreover, the percent of negative control (+Dex) in experiment [2] is 111% (inactive). Further, the z-score in experiment [2] is 0.28; in experiment [3] it was -0.19 (inactive); in experiment [4] it was -0.264 (inactive); in experiment [7] (setting [8]) it was -0.262 (inactive); in experiment [7] (setting [9]), -0.175. In addition, the EGFP object count in experiment [5] was 3.5. Further, the EGFP/DsRed ratio in experiment [5] is 0.163 (inactive). The fraction signal in experiment [6] was -0.0075 (inactive).

`Nc1nc(-c2ccccn2)c(-c2ccc3ncccc3n2)s1`: in experiment [1], the liver cell % of control worked out at 94.7%. In addition, the parasite % of control in experiment [1] was 101% (inactive). The percent of negative control (+Dex) in experiment [2] was 81.5% (inactive). Also, the z-score in experiment [2] is -0.74; in experiment [3], 0.265 (inactive); in experiment [4] it was 4.39 (inactive); in experiment [7] (setting [8]), -0.0333 (inactive); in experiment [7] (setting [9]), -0.22. Besides, in experiment [5], the EGFP object count is 4. The EGFP/DsRed ratio in experiment [5] was 0.114 (inactive). Further, the fraction signal in experiment [6] was -0.01 (inactive).

Take `CS(=O)(=O)Nc1ccc(-c2cc(-c3ccccc3)cc(C(N)=O)c2N)cc1`: in experiment [1], the liver cell % of control stood at 89.1%. Moreover, the parasite % of control in experiment [1] is 126% (inactive). Further, the percent of negative control (+Dex) in experiment [2] was 88% (inactive). For the same compound, the z-score in experiment [2] was -0.23; in experiment [3], 1.28 (inactive); in experiment [4], -1.08 (inactive); in experiment [7] (setting [8]), 0.927 (inactive); in experiment [7] (setting [9]) it was 0.162. Moreover, in experiment [5], the EGFP object count is 2. For the same compound, the EGFP/DsRed ratio in experiment [5] is 0.102 (inactive). For the same compound, in experiment [6], the fraction signal is -0.0055 (inactive).

For the compound `CCc1ccc(Oc2nccc(-c3c(-c4ccc(F)cc4)ncn3C3CCNCC3)n2)cc1`, the liver cell % of control in experiment [1] was determined as 78.5%. For the same compound, the parasite % of control in experiment [1] was 140% (inactive). Besides, the percent of negative control (+Dex) in experiment [2] is 104% (inactive). Also, the z-score was 0.41 in experiment [2]; 0.125 (inactive) in experiment [3]; -0.495 (inactive) in experiment [4]; -0.158 (inactive) in experiment [7] (setting [8]); -0.111 in experiment [7] (setting [9]). The EGFP object count in experiment [5] turned out to be 4.5. For the same compound, the EGFP/DsRed ratio in experiment [5] was 0.0563 (inactive). Further, in experiment [6], the fraction signal is -0.0095 (inactive).

In turn, `CCOc1nccc2c1nc(-c1nonc1N)n2CC` yielded a liver cell % of control in experiment [1] of 107%. For the same compound, the parasite % of control in experiment [1] was 176% (inactive). Moreover, the percent of negative control (+Dex) in experiment [2] was 86% (inactive). Further, the z-score was -0.885 in experiment [2]; 0.225 (inactive) in experiment [3]; 0.153 (inactive) in experiment [4]; -0.642 (inactive) in experiment [7] (setting [8]); -0.113 in experiment [7] (setting [9]). In experiment [5], the EGFP object count stood at 4.5. Further, the EGFP/DsRed ratio in experiment [5] is 0.429 (inactive). In addition, the fraction signal in experiment [6] was 0 (inactive).

Regarding `FC(F)(F)c1cccc(Nc2nccc(-c3cnn4nc(-c5ccccc5)ccc34)n2)c1`, the liver cell % of control in experiment [1] is 97.2%. For the same compound, in experiment [1], the parasite % of control is 79.6% (inactive). Further, in experiment [2], the percent of negative control (+Dex) is 86.5% (inactive). In addition, the z-score in experiment [2] was -0.085; in experiment [3] it was 1.3 (inactive); in experiment [4], -0.793 (inactive); in experiment [7] (setting [8]), 1.22 (inactive); in experiment [7] (setting [9]) it was -0.183. Further, the EGFP object count in experiment [5] turned out to be 4.5. The EGFP/DsRed ratio in experiment [5] was 0.154 (inactive). Moreover, in experiment [6], the fraction signal was -0.0005 (inactive).

In the case of `COC(=O)Nc1nc2ccc(Oc3ccc(NC(=O)Nc4ccccc4)cc3)cc2[nH]1`, the liver cell % of control in experiment [1] amounted to 96.2%. Also, the parasite % of control in experiment [1] is 260% (inactive). Besides, the percent of negative control (+Dex) in experiment [2] is 112% (inactive). Further, the z-score in experiment [2] is 1.13; in experiment [3], 0.065 (inactive); in experiment [4] it was 0.608 (inactive); in experiment [7] (setting [8]) it was -0.73 (inactive); in experiment [7] (setting [9]) it was -0.00674. The EGFP object count in experiment [5] is 17.5. Further, the EGFP/DsRed ratio in experiment [5] was 0.664 (inactive). For the same compound, the fraction signal in experiment [6] is -0.0025 (inactive).

Regarding `Fc1cccc(COc2ccc(Nc3ncncc3C#Cc3ccccc3)cc2Cl)c1`, the liver cell % of control in experiment [1] worked out at 87.3%. Also, the parasite % of control in experiment [1] is 98% (inactive). Besides, the percent of negative control (+Dex) in experiment [2] was 85.5% (inactive). For the same compound, the z-score in experiment [2] is -0.815; in experiment [3], 1.36 (inactive); in experiment [4], -0.904 (inactive); in experiment [7] (setting [8]), -0.0898 (inactive); in experiment [7] (setting [9]) it was -0.226. Besides, in experiment [5], the EGFP object count stood at 4. Moreover, the EGFP/DsRed ratio in experiment [5] was 0.0412 (inactive). Further, the fraction signal in experiment [6] was -0.002 (inactive).

Compound `COc1cc2ncn(-c3cc(OCc4ccccc4C(F)(F)F)c(C(=O)N(C)C)s3)c2cc1OC` registered a liver cell % of control in experiment [1] of 104%. Moreover, the parasite % of control in experiment [1] is 116% (inactive). Also, in experiment [2], the percent of negative control (+Dex) was 89.5% (inactive). The z-score in experiment [2] was -0.475; in experiment [3], 0.535 (inactive); in experiment [4], 0 (inactive); in experiment [7] (setting [8]), 0.0168 (inactive); in experiment [7] (setting [9]), -0.0859. Besides, the EGFP object count in experiment [5] was determined as 8.5. Moreover, in experiment [5], the EGFP/DsRed ratio was 0.396 (inactive). In addition, the fraction signal in experiment [6] was -0.002 (inactive).
